Bioassay records from PubChem BioAssay.
mHTT CaM bind = mutant huntingtin-calmodulin interaction inhibitors – biochemical, AlphaScreen, primary screen; 190,000 compounds, 3.6% hits; P42858; inhibition, % at 15 µM; AID 1671202, 2021; AlphaScreen His-mHTT/GST-CaM binding, luminescence;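 further: 0% = both proteins with DMSO and 100% = one protein alone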
Target sequence (P42858 whole entry, looked up, stated change not applied): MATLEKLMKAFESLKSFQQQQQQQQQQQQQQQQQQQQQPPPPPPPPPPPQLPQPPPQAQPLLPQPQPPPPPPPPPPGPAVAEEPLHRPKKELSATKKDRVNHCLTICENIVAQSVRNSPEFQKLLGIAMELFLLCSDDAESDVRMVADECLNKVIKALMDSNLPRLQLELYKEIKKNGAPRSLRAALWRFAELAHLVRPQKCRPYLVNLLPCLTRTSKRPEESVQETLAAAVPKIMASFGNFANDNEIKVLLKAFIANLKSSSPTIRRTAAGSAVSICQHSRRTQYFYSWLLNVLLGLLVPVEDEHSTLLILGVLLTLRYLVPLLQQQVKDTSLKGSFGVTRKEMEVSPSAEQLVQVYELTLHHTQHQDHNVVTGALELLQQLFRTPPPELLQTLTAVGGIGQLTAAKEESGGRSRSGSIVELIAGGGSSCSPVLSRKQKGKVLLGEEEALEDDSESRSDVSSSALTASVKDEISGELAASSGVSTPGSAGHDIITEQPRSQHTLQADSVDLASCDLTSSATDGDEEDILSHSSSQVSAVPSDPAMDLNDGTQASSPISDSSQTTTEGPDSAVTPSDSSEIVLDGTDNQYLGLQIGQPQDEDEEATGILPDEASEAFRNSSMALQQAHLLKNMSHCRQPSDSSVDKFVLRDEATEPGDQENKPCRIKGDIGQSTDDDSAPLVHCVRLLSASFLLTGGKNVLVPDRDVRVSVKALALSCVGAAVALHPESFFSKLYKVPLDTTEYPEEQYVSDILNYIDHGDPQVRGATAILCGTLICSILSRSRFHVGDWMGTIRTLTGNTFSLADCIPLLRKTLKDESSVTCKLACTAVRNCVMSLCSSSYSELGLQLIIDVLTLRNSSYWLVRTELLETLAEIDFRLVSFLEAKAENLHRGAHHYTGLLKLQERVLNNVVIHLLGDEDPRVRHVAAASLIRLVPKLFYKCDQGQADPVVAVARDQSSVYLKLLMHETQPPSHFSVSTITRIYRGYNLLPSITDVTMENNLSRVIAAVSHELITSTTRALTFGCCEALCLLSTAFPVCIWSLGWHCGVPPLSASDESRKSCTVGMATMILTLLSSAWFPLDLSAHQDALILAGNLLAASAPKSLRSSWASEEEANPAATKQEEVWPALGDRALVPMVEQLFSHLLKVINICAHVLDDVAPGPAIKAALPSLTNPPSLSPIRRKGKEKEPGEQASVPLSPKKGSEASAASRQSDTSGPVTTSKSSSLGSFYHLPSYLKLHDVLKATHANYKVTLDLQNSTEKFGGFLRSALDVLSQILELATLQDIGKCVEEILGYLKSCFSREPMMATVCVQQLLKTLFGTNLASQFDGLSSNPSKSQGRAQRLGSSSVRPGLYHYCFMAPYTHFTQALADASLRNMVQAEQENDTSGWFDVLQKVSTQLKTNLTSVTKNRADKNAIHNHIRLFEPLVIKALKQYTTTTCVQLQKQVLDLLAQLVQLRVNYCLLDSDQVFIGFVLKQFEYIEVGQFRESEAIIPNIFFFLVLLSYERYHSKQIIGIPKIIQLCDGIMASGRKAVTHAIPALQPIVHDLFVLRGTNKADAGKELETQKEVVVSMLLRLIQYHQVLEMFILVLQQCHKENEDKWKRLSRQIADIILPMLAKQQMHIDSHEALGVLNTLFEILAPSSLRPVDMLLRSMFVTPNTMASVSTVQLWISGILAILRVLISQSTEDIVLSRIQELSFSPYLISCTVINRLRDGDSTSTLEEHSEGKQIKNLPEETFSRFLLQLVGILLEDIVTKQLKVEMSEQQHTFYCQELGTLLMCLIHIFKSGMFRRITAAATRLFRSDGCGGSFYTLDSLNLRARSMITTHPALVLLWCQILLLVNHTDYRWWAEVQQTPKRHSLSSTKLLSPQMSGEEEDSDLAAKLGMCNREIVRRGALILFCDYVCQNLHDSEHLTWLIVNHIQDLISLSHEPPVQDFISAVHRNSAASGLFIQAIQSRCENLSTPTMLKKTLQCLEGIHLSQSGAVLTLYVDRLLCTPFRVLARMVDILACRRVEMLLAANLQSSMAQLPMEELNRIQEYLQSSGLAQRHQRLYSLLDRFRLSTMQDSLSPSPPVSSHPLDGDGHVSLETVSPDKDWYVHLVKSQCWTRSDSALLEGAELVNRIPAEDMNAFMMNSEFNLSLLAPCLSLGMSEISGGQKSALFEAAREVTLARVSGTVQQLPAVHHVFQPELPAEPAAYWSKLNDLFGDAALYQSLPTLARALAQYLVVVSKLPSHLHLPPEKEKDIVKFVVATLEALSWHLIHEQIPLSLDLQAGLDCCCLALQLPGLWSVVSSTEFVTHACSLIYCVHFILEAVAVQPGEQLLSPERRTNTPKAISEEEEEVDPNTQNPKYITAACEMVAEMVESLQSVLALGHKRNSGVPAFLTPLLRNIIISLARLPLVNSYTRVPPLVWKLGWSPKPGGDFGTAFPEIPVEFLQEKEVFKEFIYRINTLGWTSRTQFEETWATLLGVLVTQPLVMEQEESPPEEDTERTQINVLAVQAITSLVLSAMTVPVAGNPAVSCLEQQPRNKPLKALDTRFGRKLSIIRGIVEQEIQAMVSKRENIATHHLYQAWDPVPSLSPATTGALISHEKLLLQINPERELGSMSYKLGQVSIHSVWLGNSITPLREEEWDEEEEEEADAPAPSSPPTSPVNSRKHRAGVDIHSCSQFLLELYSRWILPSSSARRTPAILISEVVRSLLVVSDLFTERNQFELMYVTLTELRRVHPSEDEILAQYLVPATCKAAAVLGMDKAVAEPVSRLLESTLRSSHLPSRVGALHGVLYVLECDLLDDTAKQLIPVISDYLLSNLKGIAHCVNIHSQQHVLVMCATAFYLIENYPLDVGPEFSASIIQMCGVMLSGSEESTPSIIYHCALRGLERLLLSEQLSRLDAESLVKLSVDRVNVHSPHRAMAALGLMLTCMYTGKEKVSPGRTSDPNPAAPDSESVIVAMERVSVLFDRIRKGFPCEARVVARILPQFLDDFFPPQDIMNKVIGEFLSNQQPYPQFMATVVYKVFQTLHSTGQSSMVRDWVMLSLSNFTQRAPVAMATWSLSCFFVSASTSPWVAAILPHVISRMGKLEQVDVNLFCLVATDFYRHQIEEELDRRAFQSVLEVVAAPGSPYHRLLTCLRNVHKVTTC
Pf apPOL inh = Pf-apPOL inhibitors, biochemical, fluorescence. inhibition, % at 10 µM. AID 1794808, 2022. Recombinant Pf-apPOL, molecular beacon fluorescence, 1.5 h. 210,000 compounds, 0.25% hits
* hit, by the source's call; / = not tested or not shown. This is one part of a sample in which hits are shown more often than they occur. No stated cut-off is given here; in the data, active means inhibition above about 50%; inactive means the rest.

SMILES	mHTT CaM bind	Pf apPOL inh
CCOC(=O)Cc1ccc(NC(=O)N2CCC3(CC2)Nc2ccccc2-n2cccc23)cc1	76*	4
CC(=NCCCN1CCOCC1)c1c(-c2ccccc2)[nH]n(-c2nc3ccccc3s2)c1=O	51*	-3
CC(=O)c1ccc2c(c1)C1C=CCC1C(c1cc3c(cc1Br)OCO3)N2 (configuration not stated)	28	-3
Cc1ccc(-c2csc(=Nc3ccc(F)cc3)n2CCO)cc1	63*	0
COc1ccc(NC(=O)CN(C)S(=O)(=O)c2ccc(Br)cc2)cc1	2	-2
O=C(CC1SC(=Nc2ccccc2)NC1=O)Nc1ccccc1 (configuration not stated)	/	-10
C=CCc1cccc(C2Nc3ccccc3C(=O)N2O)c1O (configuration not stated)	28	57*
COc1ccc(N(CC(=O)Nc2ccc(F)cc2F)S(=O)(=O)c2ccccc2)c(OC)c1	0	-6
CCOc1ccccc1CN1CCc2nc(N3CCN(CC)CC3)ncc2C1	26	-1
O=C(O)c1cccc2c1NC(c1ccccc1Br)C1CC=CC21 (configuration not stated)	48	5
COc1ccc(-c2ccccc2)cc1NCc1ccc2c(c1)OCO2	57*	-2
COc1ccc(C(Nc2cc(C)ccn2)c2ccc3ccc(C)nc3c2O)cc1OC (configuration not stated)	96*	-55
NCCNc1ccc([N+](=O)[O-])cc1	12	-1
CN(C)C=C1N=C(SCc2c(Cl)cccc2Cl)NC1=O	/	-4
CC(C)(C)Nc1nc(Cl)nc(Nc2cccc([N+](=O)[O-])c2)n1	40	30
Cc1ccccc1C(=O)Nc1cccc(N=Cc2cc(Cl)cc([N+](=O)[O-])c2O)c1	49	2
Cc1ccc(O)c(N=Cc2ccc(Br)c([N+](=O)[O-])c2)c1	58*	-11
Nc1ccc(-c2nc3ccc(C(=O)c4ccc5nc(-c6ccc(N)cc6)[nH]c5c4)cc3[nH]2)cc1	11	-7
CCOC1=NN(c2ccc([N+](=O)[O-])cc2)C(=O)/C1=C/c1ccc(Cl)c(Cl)c1	32	8
O=C(O)c1ccc(NC2=CC(=NS(=O)(=O)c3ccccc3)c3ccccc3C2=O)cc1	62*	7
CCn1cnc2ccc(-c3noc(CCc4c[nH]c5ccccc45)n3)cc21	100*	-3
CCOc1ccccc1C1CC(c2ccc(I)cc2)Nc2ncnn21 (configuration not stated)	54*	10
C[C@H](c1ccccc1)N1C[C@@H](COCc2ccccc2)Oc2cc(N3CC[C@@H](O)C3)ccc2S1(=O)=O	44	-7
O=C(c1ccc(F)cc1)N1CCC(CCNS(=O)(=O)c2ccccc2Cl)CC1	39	6
O=C(Nc1cccc(Cl)c1)c1ccc(-c2cncnc2)nc1	-5	-1
SMILES	mHTT CaM bind	Pf apPOL inh
O=C(OCc1cn([C@@H]2CN(C(=O)c3cccs3)[C@@H](c3ccc(Cl)cc3)C[C@H]2O)nn1)c1ccccc1	16	1
CN1C(=CC=Cc2cc[n+](CCO)c3ccccc23)Sc2ccccc21	95*	78*
COc1ccc(/C=C2/N=C(c3cccc([N+](=O)[O-])c3C)OC2=O)cc1OC	-1	-2
CC(=O)NC1=NN(C(C)=O)C(C)(c2ccc(F)cc2)S1 (configuration not stated)	0	5
O=C(c1sc2c3ccccc3nc[n+]2c1O)C(F)(F)F	17	-5
COc1ccc(OC)c(NC(=O)CCS(=O)(=O)c2ccc(Br)s2)c1	2	0
Cc1ccc(S(=O)(=O)N=C2C=C(N3CCOCC3)C(=O)c3ccccc32)cc1	84*	1
O=C(c1ccc(OCC2CCCN(C(=O)C3CCCCC3)C2)cc1)N1CCCCC1 (configuration not stated)	16	-5
COC(=O)C(C)Oc1cc(C)cc2oc(=O)cc(-c3ccccc3)c12 (configuration not stated)	-7	-4
O=C(CSc1cn(Cc2ccc(F)cc2)c2ccccc12)N1CCCC1	21	-2
Nc1ccc([N+](=O)[O-])cc1N=Cc1ccc(Cl)cc1Cl	18	-10
COc1ccc(C2C(C#N)=C(N)Oc3n[nH]c(C)c32)cc1COc1cccc(Cl)c1 (configuration not stated)	69*	2
Cc1nc2ncccn2c1-c1csc(Nc2ccccn2)n1	73*	-4
CNc1nc(Nc2cc(F)ccc2F)nc2ccccc12	-10	-6
Cc1ccccc1C(=O)Nc1ccc(N2CCCN(C(=O)C3CCCC3)CC2)nc1	27	-4
COc1ccc(CN2CCC(C(=O)NCc3ccccc3Cl)CC2)c(OC)c1	-1	-5
O=C(Nc1nnc2ccccn12)c1ccc(F)cc1	24	-8
COc1ccc(-c2ccc(N(C)C)cc2)cc1[C@H]1[C@@H]2C=CCC[C@@]2(C)C(=O)N1Cc1ccccc1	73*	-2
Cc1ccc(NC(=O)C2CCN(c3cn[nH]c(=O)c3)CC2)cc1	-1	-2
Brc1cc2c(cc1[C@H]1Nc3ccccc3[C@H]3C=CC[C@H]31)OCO2	/	6
O=C(c1cccc(F)c1)N1CCCC2(C1)Nc1ccccc1NC2=NC1CCCC1 (configuration not stated)	18	-4
Cc1cccc(NCc2ccc3c(c2)OCO3)c1	39	7
COc1ccc(N2CCN(C(=O)c3nc(-c4cccc(F)c4)n4c3CCCCC4)CC2)cc1	44	0
CC1(c2ccc(Cl)cc2)CC(C)(C)N(C(=O)c2cccnc2)c2ccccc21 (configuration not stated)	48	4
Cc1ccc(C2CC(c3ccccc3)=NN2C(=O)CN2CCC(C(N)=O)CC2)cc1 (configuration not stated)	80*	-8
SMILES	mHTT CaM bind	Pf apPOL inh
O=C1COc2ccccc2N1Cc1nc(-c2ccccc2)no1	-16	2
COC(=O)c1ccc(C=C2Oc3cc(OCC#N)cc(C)c3C2=O)cc1	2	-3
N#Cc1ccc([N+](=O)[O-])cc1C#N	-4	1
CN(C)c1ncncc1N1CCC(C(=O)NC2CCCCCC2)CC1	8	-3
O=C(NC(Nc1ccc(Cl)cc1)C(=O)c1ccccc1)c1cccs1 (configuration not stated)	81*	-3
Cc1ccc(NC(=O)c2ccccc2C)cc1Cl	-25	-2
CC1C(=O)N(c2cccc(F)c2)CCN1C(=O)c1ccccc1Cl (configuration not stated)	-7	-5
CCN(CC)Cc1cc(Cl)c2cccnc2c1O	100*	0
COc1ccc(C2/C=C\CN(C(=O)c3ccc(C)cc3)[C@@H](Cc3ccccc3)C(=O)N2Cc2ccc(F)cc2)cc1 (some centres not stated)	16	-4
O=c1[nH]nc(SCc2ccc(F)cc2)c(=O)[nH]1	-5	1
COc1ccc(S(=O)(=O)NCCc2ccc(N3CCCC3)cc2)cc1OC	54*	0
O=C1Nc2ccccc2C1=Nc1ccc(C(=O)c2ccccc2)cc1	3	0
Cc1ccc(N2N=NC3C(=O)N(c4ccc(F)cc4)C(=O)C32)cc1Cl (configuration not stated)	-5	0
O=C(CN1CCN(c2ccc(F)cc2)CC1)Nc1ccc(Cl)c(Cl)c1	58*	4
CC1=C(C(=O)Nc2ccc(C)cn2)C(c2ccccc2)C2=C(CCCC2=O)N1 (configuration not stated)	2	51*
Cc1ccc(C(=O)N/C(=C/c2cccs2)C(=O)NCCc2cccc(F)c2)cc1C	0	-6
